Coupling enz – counter-screen for Giardia aldolase inhibitors: coupling enzyme system. coupling enzyme system counterscreen, AmpLite Red fluorescence. activity change, negative = inhibition, % at 58.2 µM, hits read low. 290,000 tested, 0.67% active. AID 2472; in the data active means activity change below about -30%
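First, compound is pin-transferred into glyceraldehyde-3-phosphate coupling-enzyme reagent at 57.5 uM final and held 10 min at RT. Next, substrate, coupling system and AmpLite Red are added. After 20 min RT, fluorescence (525/598 nm) is read.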
NPSR antag – blocks cAMP signaling of the human neuropeptide S receptor; AID 1461; 220,000 tested, 1% active; Potency, µM (titrated, usually from 38.3 µM), without a hit: at the top dose activity change, negative = inhibition, hits mostly inhibitors; CHO-NPSR cells, cAMP TR-FRET, antagonist mode; Q6W5P4; active means well fitted curve in the direction sought with a large enough effect; inconclusive means small, poorly fitted or top-dose-only effect, or another doubt; inactive means no such curve, though single readings can be large; an effect the other way counts as inactive or inconclusive; further: potency means the concentration at half of the fitted maximal effect; nearly all actives have a fitted effect of over 50% in size
RGS12 GoLoco inh – RGS12 GoLoco-Gai1 interaction inhibition. Gai1:RGS12 GoLoco peptide FP, rhodamine, 10 min. Potency, µM (highest dose often 61.6 µM), inactives show at the highest dose activity, negative = inhibition, hits mostly inhibitors. 230,000 tested, 0.44% active. AID 880; active means well fitted inhibition curve with a large enough effect, not every such curve was filed as active; inactive means no such curve, though single readings can be large or run the other way; further: potency means the concentration at half of the fitted maximal effect; nearly all actives have a fitted effect of over 30% in size
KDM4E inh – JMJD2E (human) inhibition; B2RXH2; JMJD2E catalytic domain, FDH-coupled NADH fluorescence (FDH is formaldehyde dehydrogenase); Potency, µM (titrated, usually from 57.1 µM), for inactives: top-dose activity change, negative = inhibition, usual class: inhibitors; 230,000 tested, 1.6% active;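 further: potency means the concentration at half of the fitted maximal effect; 0% = wells with enzyme and -100% = buffer wells without enzyme; nearly all actives have a fitted effect of over 50% in size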
Target sequence (B2RXH2 1-337 limits assumed): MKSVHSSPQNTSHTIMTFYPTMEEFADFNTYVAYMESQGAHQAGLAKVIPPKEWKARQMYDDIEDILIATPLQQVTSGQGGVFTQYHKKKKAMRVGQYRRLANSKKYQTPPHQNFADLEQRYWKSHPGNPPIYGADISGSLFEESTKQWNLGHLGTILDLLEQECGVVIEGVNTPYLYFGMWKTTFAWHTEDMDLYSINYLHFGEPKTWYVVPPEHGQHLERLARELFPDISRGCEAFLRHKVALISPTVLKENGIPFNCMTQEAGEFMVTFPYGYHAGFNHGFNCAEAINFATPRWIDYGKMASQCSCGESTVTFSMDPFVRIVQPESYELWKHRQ
Sfp PPTase inh – inhibitors of Bacillus subtilis Sfp phosphopantetheinyl transferase. Q9F4F7. Biochemical Sfp PPTase activity, qHTS. Potency, µM, for the others: largest response in the series, negative = inhibition, usual class: inhibitors. 310,000 tested, 3.5% active. AID 1490; active means well fitted curve in the direction sought with a large enough effect; inconclusive means small, poorly fitted or top-dose-only effect, or another doubt; inactive means no such curve, though single readings can be large; an effect the other way counts as inactive or inconclusive;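 further: the enzyme is Sfp with the accession as filed and its product quenches rhodamine fluorescence; potency means the concentration at half of the fitted maximal effect; 0% = enzyme reaction without inhibitor and -100% = no enzyme wells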
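Compounds were incubated with enzyme (final 15 nM) for 15 min at room temperature before substrate addition started the reaction. Fluorescence at 525 nm excitation, 598 nm emission was recorded immediately and after 30 minutes.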
ALDH1A1 inh – ALDH1A1 (human) enzyme inhibition; P00352; Potency, µM (doses to about 75.3 µM), for inactives: top-dose activity, negative = inhibition, usual class: inhibitors; Purified ALDH1A1, NADH fluorescence, propionaldehyde substrate; 220,000 tested, 7.3% active;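 further: potency means the concentration at half of the fitted maximal effect; plate controls were no enzyme wells and a reference inhibitor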
Active calls of the source: *; [ ] = dose if it differs, or a comment. Rows were chosen to be rich in hits. Some 8.5% of all compounds tested hit in one or more screens of this group. Unless noted, the call rests on the fitted dose curve; in most records, active means well fitted inhibition curve with a large enough effect (not every such curve was filed as active); inconclusive means small, poorly fitted or top-dose-only effect, or another doubt; inactive means no such curve, though single readings can be large or run the other way. Unless noted, on the % scale 0 is the no-effect control and ±100 the full control effect.

For COc1ccc(NC2C=CS(=O)(=O)C2)c(OC)c1 (stereo not drawn) the results were Coupling enz -41*, NPSR antag -20%[46.1 µM], RGS12 GoLoco inh 0%, KDM4E inh 1%, Sfp PPTase inh 79µM* and ALDH1A1 inh inconclusive.
`O=C(N/N=C/c1sc(=O)n(-c2ccccc2)c1Cl)c1ccncc1` gave Coupling enz 3, NPSR antag -6%, RGS12 GoLoco inh 88%, KDM4E inh -1%, Sfp PPTase inh -17% and ALDH1A1 inh 10µM*.
`COc1ccccc1/C=N/OCc1cc(C(C)=O)ccc1OC` gave Coupling enz -1 and Sfp PPTase inh -24%.
CCOc1ncccc1C(=O)Nc1ccc(C)cn1 was read as Sfp PPTase inh 6%.
C=CCN1C(=O)/C(=C/c2ccc(-c3ccc(F)cc3)o2)SC1=S was read as Coupling enz -3 and Sfp PPTase inh 56µM*.
For O=C(NC(=S)Nc1ccccc1)c1cc(-c2ccccc2)nc2ccccc12 the results were Coupling enz 0, NPSR antag 4%[46.1 µM], RGS12 GoLoco inh -3%, KDM4E inh inconclusive, Sfp PPTase inh 6% and ALDH1A1 inh 1.3µM*.
Screening Cc1nc(N2CCN(C)CC2)[nH]c(=O)c1Cc1cccc2ccccc12 returned Coupling enz 3, NPSR antag 9%[46.1 µM], RGS12 GoLoco inh -8%, KDM4E inh 7%, Sfp PPTase inh 11% and ALDH1A1 inh inconclusive.
Cc1ccccc1NC(=O)CC1SCCNC1=O (stereo not drawn) was read as Coupling enz -1, NPSR antag 0%[46.1 µM], RGS12 GoLoco inh -6%, KDM4E inh -8%, Sfp PPTase inh 22µM* and ALDH1A1 inh 20%.
For CC1C(=O)C(=O)C=CN1C (stereo not drawn) the results were Sfp PPTase inh 45µM*.
Screening COC(=O)c1cccc(Cn2c(Cl)c(/C=N/Nc3ccccc3C)sc2=O)c1 returned Coupling enz -1, NPSR antag -42%, RGS12 GoLoco inh 38%, KDM4E inh inconclusive, Sfp PPTase inh 56µM* and ALDH1A1 inh 22µM*.
Screening CCn1c(=O)c([N+](=O)[O-])c(NCCN(C)C)c2ccccc21 returned Coupling enz 0, NPSR antag -5%, RGS12 GoLoco inh 12%, KDM4E inh -1%, Sfp PPTase inh 3.5µM* and ALDH1A1 inh 11µM*.
For CS(=O)(=O)N(CC(=O)NCCSCc1ccccc1)c1ccccc1 the results were Coupling enz -3, NPSR antag -19%, RGS12 GoLoco inh 2%, KDM4E inh 6%, Sfp PPTase inh 2% and ALDH1A1 inh 28µM*.
COc1ccc(C(=S)N2CCN(C)CC2)cc1Br was read as Coupling enz 4, NPSR antag -15%[46.1 µM], RGS12 GoLoco inh -7%, KDM4E inh 5%, Sfp PPTase inh 4% and ALDH1A1 inh 15%.
`CC(C(=O)N1CCOCC1)N1C(=O)c2cccc3cccc(c23)C1=O` (stereo not drawn) gave Coupling enz -2, NPSR antag 6%, RGS12 GoLoco inh 11%, KDM4E inh inconclusive, Sfp PPTase inh 6% and ALDH1A1 inh inconclusive.
Screening O=C(O)c1cccc(Cn2c(Cl)c(/C=N/NC(=O)c3ccccc3)sc2=O)c1 returned Coupling enz 8, NPSR antag -11%[46.1 µM], RGS12 GoLoco inh 16%, KDM4E inh -11%, Sfp PPTase inh 12% and ALDH1A1 inh 0%.
Screening CC(C)(C)Cn1nc(-c2ccc(Cl)cc2)c2c(N)ncnc21 returned Coupling enz 0, RGS12 GoLoco inh 3%, KDM4E inh -1%, Sfp PPTase inh 15% and ALDH1A1 inh 12%.
